{"source": "the supplement of paper PMC9135407", "test_system": "primary human hepatic stellate cells (donor 1)", "assay": "scaled lipid accumulation score (0 = DMSO-like, 1 = nortriptyline-like); higher = stronger HSC inactivation (lipid re-accumulation), active = hit call of the paper", "details": "48 h", "key": {"[1]": {"details": "library stock concentration: 3.33 mM"}, "[2]": {"details": "library stock concentration: 10 mM"}, "[3]": {"details": "library stock concentration: 1 mM"}, "[4]": {"details": "library stock concentration: 6.9 mM"}}, "note": "Where “and” joins values, the source holds several entries; their conditions need not be identical. Identical values can stand only once. Counter-ions that a name gives are not always drawn. Among all 5,800 compounds or so, about 620 (11%) showed activity. What follows is part of a selection rich in actives, with near analogues and random picks from the rest. A number with no mark means an inactive call.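 The calls were made as follows: active = score above a cut-off or among the top three wells of a plate; in these data no inactive exceeds 0.85.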", "data": [{"smiles": "O=C1C=CC[C@@H]2[C@H]3CCCN4CCC[C@@H](CN12)[C@@H]34", "note": "[Sophocarpine]", "values": [{"measurement": "scaled lipid accumulation score", "setting": "[1]", "value": "≤ 0"}, {"measurement": "scaled lipid accumulation score", "setting": "[2]", "value": "≤ 0"}]}, {"smiles": "CCCCC/C=C\\C/C=C\\C/C=C\\C/C=C\\CCCC(=O)NCCOP(=O)(O)O", "note": "[Arachidonoyl Ethanolamide Phosphate]", "values": [{"measurement": "scaled lipid accumulation score", "setting": "[3]", "value": "≤ 0"}]}, {"smiles": "C/C(=C\\c1csc(C)n1)[C@@H]1C[C@@H]2O[C@]2(C)CCC[C@H](C)[C@H](O)[C@@H](C)C(=O)C(C)(C)[C@@H](O)CC(=O)O1", "note": "[Epothilone B (EPO906, Patupilone)]", "values": [{"measurement": "scaled lipid accumulation score", "setting": "[1]", "value": "≤ 0"}, {"measurement": "scaled lipid accumulation score", "setting": "[2]", "value": "≤ 0"}]}, {"smiles": "CCCCC/C=C\\C/C=C\\C/C=C\\C/C=C\\CCCC(N)=O", "note": "[Arachidonamide]", "values": [{"measurement": "scaled lipid accumulation score", "setting": "[3]", "value": "≤ -0.021"}]}, {"smiles": "CCCCC/C=C\\C/C=C\\C/C=C\\C/C=C\\CCCC(N)=O", "note": "[Arachidonoyl amide]", "values": [{"measurement": "scaled lipid accumulation score", "setting": "[3]", "value": "≤ 0"}]}, {"smiles": "CN1[C@@H]2CC[C@H]1C[C@@H](OC1c3ccccc3CCc3ccccc31)C2", "note": "[Deptropine citrate]", "values": [{"measurement": "scaled lipid accumulation score", "value": 0.266}]}, {"smiles": "COc1cc(C(=O)OC2CC3CCC(C2)N3C)ccc1O", "note": "(configuration not stated) [Fillalbin]", "values": [{"measurement": "scaled lipid accumulation score", "value": "≤ 0"}]}, {"smiles": "CN1C2CCC1CC(OC(c1ccccc1)c1ccc(Cl)cc1)C2.Cl", "note": "(configuration not stated)", "values": [{"measurement": "scaled lipid accumulation score", "setting": "[2]", "value": "1.07 (active)"}]}, {"smiles": "CN1[C@H]2C[C@H](OC(=O)[C@H](CO)c3ccccc3)C[C@@H]1[C@@H](O)C2", "note": "[Anisodamine]", "values": [{"measurement": "scaled lipid accumulation score", "setting": "[2]", "value": 0.076}]}, {"smiles": "CN1[C@H]2C[C@H](OC(=O)[C@H](CO)c3ccccc3)C[C@@H]1[C@@H](O)C2", "values": [{"measurement": "scaled lipid accumulation score", "setting": "[2]", "value": "≤ 0"}]}, {"smiles": "CN1[C@@H]2CC[C@H]1C[C@@H](OC(c1ccccc1)c1ccccc1N)C2", "note": "(some centres not stated) [Aminobenztropine]", "values": [{"measurement": "scaled lipid accumulation score", "setting": "[2]", "value": 0.656}]}, {"smiles": "CN1C2CCC1CC(OC(c1ccc(F)cc1)c1ccc(F)cc1)C2.Cl", "note": "(configuration not stated)", "values": [{"measurement": "scaled lipid accumulation score", "setting": "[2]", "value": "1.29 (active)"}]}, {"smiles": "CC(C)(C)OC(=O)NC1[C@H]2CNC[C@@H]12", "note": "(some centres not stated)", "values": [{"measurement": "scaled lipid accumulation score", "setting": "[2]", "value": "≤ -0.033"}]}, {"smiles": "CCCCCCCCCCCCCCCCSP(=O)([O-])OCC[N+](C)(C)C", "note": "[thio-Miltefosine]", "values": [{"measurement": "scaled lipid accumulation score", "setting": "[3]", "value": "≤ 0"}]}, {"smiles": "CCCCC/C=C\\C/C=C\\C/C=C\\C/C=C\\CCCC(=O)NCc1ccoc1", "values": [{"measurement": "scaled lipid accumulation score", "setting": "[3]", "value": "≤ 0"}]}, {"smiles": "CCCCC(C#N)(Cn1cncn1)c1ccc(Cl)cc1", "note": "(configuration not stated) [Myclobutanil]", "values": [{"measurement": "scaled lipid accumulation score", "setting": "[4]", "value": "≤ 0"}]}, {"smiles": "[O-][n+]1ccccc1[S-].[O-][n+]1ccccc1[S-].[Zn+2]", "note": "[Pyrithione zinc]", "values": [{"measurement": "scaled lipid accumulation score", "setting": "library stock concentration: 6.3 mM", "value": 0.435}, {"measurement": "scaled lipid accumulation score", "setting": "[2]", "value": 0.127}]}, {"smiles": "c1cncc([C@@H]2CCCN2)c1", "note": "[Nornicotine]", "values": [{"measurement": "scaled lipid accumulation score", "setting": "[2]", "value": "≤ 0"}]}, {"smiles": "c1cncc([C@@H]2CCCCN2)c1", "note": "[Anabasine]", "values": [{"measurement": "scaled lipid accumulation score", "value": "≤ 0"}]}, {"smiles": "Fc1cc(F)c2c(c1)[C@H]1C=CC[C@@H]1C(c1cccnc1)N2", "note": "(some centres not stated) [Golgicide A]", "values": [{"measurement": "scaled lipid accumulation score", "setting": "[1]", "value": "0.872 (active)"}, {"measurement": "scaled lipid accumulation score", "setting": "[2]", "value": "1.03 (active)"}]}, {"smiles": "C[C@H](CCC(=O)O)C[C@H](C)C[C@H](C)C(=O)/C=C(\\O)[C@H](C)C[C@H](C)C/C=C/[C@@H](C)[C@@H](O)[C@@H](C)[C@@H](O)C[C@@H]1CC[C@@](C)([C@H]2CC[C@@](C)([C@@H](C)O)O2)O1", "note": "[Ionomycin]", "values": [{"measurement": "scaled lipid accumulation score", "setting": "library stock concentration: 7.1 mM", "value": 0.48}]}, {"smiles": "O=C1CN=C(c2ccccc2)c2cc([N+](=O)[O-])ccc2N1", "note": "[Nitrazepam]", "values": [{"measurement": "scaled lipid accumulation score", "setting": "[2]", "value": "≤ 0"}]}, {"smiles": "COc1ccc2[nH]cc(CCN)c2c1", "note": "[5-Methoxytryptamine]", "values": [{"measurement": "scaled lipid accumulation score", "setting": "[2]", "value": "≤ 0"}]}, {"smiles": "COc1ccc(CNC(=O)/C=C/c2ccc3[nH]cc(CCN(C)C)c3c2)cc1", "note": "[listing 1 of 2 here]", "values": [{"measurement": "scaled lipid accumulation score", "setting": "[2]", "value": 0.736}]}, {"smiles": "COc1ccc(CNC(=O)/C=C/c2ccc3[nH]cc(CCN(C)C)c3c2)cc1", "note": "[listing 2 of 2 here]", "values": [{"measurement": "scaled lipid accumulation score", "setting": "[2]", "value": "1.03 (active)"}]}, {"smiles": "COc1ccc2[nH]cc(CCN)c2c1", "note": "[O-Methylserotonin hydrochloride]", "values": [{"measurement": "scaled lipid accumulation score", "setting": "[2]", "value": "≤ -0.055"}]}, {"smiles": "O[C@H]1[C@H](O)[C@@H](O)CN2CC[C@H](O)[C@H]12", "note": "[Castanospermine]", "values": [{"measurement": "scaled lipid accumulation score", "setting": "[2]", "value": "≤ 0"}, {"measurement": "scaled lipid accumulation score", "setting": "library stock concentration: 26.4 mM", "value": 0.125}]}, {"smiles": "CCCCCC=CCC=CCC=CCC=CCCCC(=O)NCC(O)CC(=O)O", "note": "(configuration not stated) [N-Arachidonoyl-3-hydroxy-.gamma.-Aminobutyric Acid]", "values": [{"measurement": "scaled lipid accumulation score", "setting": "[3]", "value": "≤ 0"}]}, {"smiles": "CC[C@H]1CN2CC[C@H]1C[C@H]2[C@H](O)c1ccnc2ccc(OC)cc12", "note": "[Hydroquinine hydrobromide hydrate]", "values": [{"measurement": "scaled lipid accumulation score", "value": "≤ 0"}]}, {"smiles": "CCCC[C@H]1C(=O)O[C@H](C)[C@H](NC(=O)c2cccc(NC=O)c2OC)C(=O)O[C@@H](C)[C@@H]1OC(=O)CC(C)C", "note": "[2-methoxyantimycin A3]", "values": [{"measurement": "scaled lipid accumulation score", "setting": "library stock concentration: 9.4 mM", "value": 0.292}]}, {"smiles": "CC(C)(C)c1cc(C=C(C#N)C#N)cc(C(C)(C)C)c1O", "note": "[Tyrphostin 9] [listing 1 of 2 here]", "values": [{"measurement": "scaled lipid accumulation score", "setting": "[1]", "value": 0.175}, {"measurement": "scaled lipid accumulation score", "setting": "library stock concentration: 17.7 mM", "value": 0.752}]}, {"smiles": "CC(C)(C)c1cc(C=C(C#N)C#N)cc(C(C)(C)C)c1O", "note": "[Tyrphostin A9]", "values": [{"measurement": "scaled lipid accumulation score", "setting": "[2]", "value": 0.728}]}, {"smiles": "CC(C)(C)c1cc(C=C(C#N)C#N)cc(Br)c1O", "values": [{"measurement": "scaled lipid accumulation score", "setting": "[1]", "value": "≤ 0"}, {"measurement": "scaled lipid accumulation score", "setting": "[2]", "value": "≤ 0"}]}, {"smiles": "CC(C)(C)c1cc(C=C(C#N)C#N)cc(C(C)(C)C)c1O", "note": "[Tyrphostin 9] [listing 2 of 2 here]", "values": [{"measurement": "scaled lipid accumulation score", "setting": "[2]", "value": "1.27 (active)"}]}, {"smiles": "C[C@]12CC[C@H]3[C@@H](CCC4=CC(=O)CC[C@@]43C)[C@@H]1CC[C@@H]2O", "note": "[Testosterone]", "values": [{"measurement": "scaled lipid accumulation score", "setting": "[4]", "value": 0.032}, {"measurement": "scaled lipid accumulation score", "setting": "[2]", "value": "0.108 and 0.479"}]}, {"smiles": "Oc1cc2c(cc1O)[C@H]1c3ccccc3CN[C@@H]1CC2", "note": "(racemic) [Dihydrexidine hydrochloride]", "values": [{"measurement": "scaled lipid accumulation score", "setting": "[2]", "value": 0.823}]}, {"smiles": "CCCC[N+]1(C)[C@@H]2C[C@@H](OC(=O)[C@H](CO)c3ccccc3)C[C@H]1[C@@H]1O[C@@H]12", "note": "(single isomer, unassigned; (-)) [(-)-Scopolamine,n-Butyl-, bromide]", "values": [{"measurement": "scaled lipid accumulation score", "setting": "[2]", "value": "≤ 0"}]}, {"smiles": "CNCCc1c[nH]c2ccc(O)cc12", "note": "[N-omega-Methyl-5-hydroxytryptamine oxalate salt]", "values": [{"measurement": "scaled lipid accumulation score", "setting": "[2]", "value": "≤ -0.055"}]}, {"smiles": "CC(N)Cc1c[nH]c2ccc(OCc3cccs3)cc12.Cl", "note": "(configuration not stated)", "values": [{"measurement": "scaled lipid accumulation score", "setting": "[2]", "value": "1.18 (active)"}]}, {"smiles": "CC(N)Cc1c[nH]c2ccc(O)cc12", "note": "(configuration not stated)", "values": [{"measurement": "scaled lipid accumulation score", "setting": "[2]", "value": "≤ 0"}]}, {"smiles": "CC(N)Cc1c[nH]c2ccc(OCc3cccs3)cc12", "note": "(configuration not stated)", "values": [{"measurement": "scaled lipid accumulation score", "setting": "[3]", "value": 0.315}]}, {"smiles": "CCCCCCCCCOc1ccc2[nH]cc(CCN)c2c1", "note": "[5-Nonyloxytryptamine]", "values": [{"measurement": "scaled lipid accumulation score", "setting": "library stock concentration: 9.9 mM", "value": 0.5}]}, {"smiles": "CC(N)Cc1c[nH]c2ccc(O)cc12", "note": "(stereo not drawn) [alpha-Methyl-5-hydroxytryptamine maleate]", "values": [{"measurement": "scaled lipid accumulation score", "setting": "[2]", "value": "≤ -0.055"}]}, {"smiles": "CC(N)Cc1c[nH]c2ccc(OCc3cccs3)cc12.Cl", "note": "(configuration not stated) [BW 723C86 hydrochloride]", "values": [{"measurement": "scaled lipid accumulation score", "setting": "[2]", "value": "1.3 (active)"}]}]}
